Measured values published in PubChem BioAssay (NCI).
The panel holds about 83,000 compounds, 20% with a hit somewhere; the sample as a whole holds those more often.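 In brief: 96-well plates, 48 h treatment, single concentration, percent growth endpoint.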 Unmarked numbers belong to inactive results. The source made the active and inactive calls. Rule for the calls: active = growth percent below 10; inactive = the rest.

tested on: SK-MEL-28 melanoma; experiment: NCI-60 one-dose screen, 48 h (100 = growth as untreated, 0 = no growth, -100 = all killed); conditions: 10 µM unless noted

Row | Compound | growth
1 | COc1cc(/C=C/C(=O)c2ccccc2)ccc1Oc1nc(Nc2ccc(F)cc2)nc(N(C)C)n1 | 18%
2 | CN(C)CCCNC(=O)c1cc(NC(=O)c2cc(NC(=O)c3ccc(/C=C/c4ccccc4)cc3)cn2C)cn1C | 60.2%
3 | COc1ccc(C(=O)/C=C/c2ccc(Oc3nc(Nc4ccc(F)cc4)nc(N(C)C)n3)c(OC)c2)cc1 | 76.7%
4 | CN(C)CCOc1ccc(C(=O)C2[C@H](c3ccc(Cl)cc3)[C@@H](c3ccccc3)NC23C(=O)Nc2ccc(Br)cc23)cc1 (stereo partly specified) | 37.6%
5 | COc1ccc(-c2ccc(SCC(=O)NCCc3ccc(S(N)(=O)=O)cc3)nn2)cc1 | 89.1%
6 | Cc1nc(Nc2ncc(C(=O)Nc3c(C)cccc3Cl)s2)cc(N2CCN(CCCNC(=O)COc3ccc(C4CCC(=O)NC4=O)cc3)CC2)n1 (stereo unspecified) | 89.4%
7 | C=C1CCC2C3(C)COC(c4ccc(F)cc4)OC3CCC2(C)C1C/C=C1/C(=O)OCC1O (stereo unspecified) | -70.3% (active)
8 | O=c1onc(-c2cc3ccccc3nc2Cl)n1-c1cccc2ccccc12 | 55.9%
9 | O=C1NC(=O)/C(=C/c2ccccc2OCc2cc3ccccc3nc2Cl)S1 | 102%
10 | O=C(COc1ccc(NC(=O)Nc2ccc(Cl)c(Cl)c2)cc1)N=Nc1c(O)[nH]c2ccc(Br)cc12 | -77% (active)
11 | COc1cccc(/C=C/c2nc3ccccc3c(=O)n2CC(=O)Nc2ccc(Cl)cc2)c1 | 99.2%
12 | COc1ccc(C(=O)/C=C/c2cccc(Cl)c2)cc1S(N)(=O)=O | -25.7% (active)
13 | COc1cc(C2CC(c3cc(OC)c(OC)c(OC)c3)=NN2c2ccccc2)ccc1OCc1ccc(C)cc1 (stereo unspecified) | 103%
14 | CCOP(=O)(OCCCl)c1nc(-c2ccc(C)cc2)oc1NCc1ccccc1 (stereo unspecified) | 108%
15 | Cc1ccccc1[C@H]1C(C(=O)c2ccc(Cl)cc2)C2(N[C@@H]1c1ccccc1)C(=O)Nc1ccccc12 (stereo partly specified) | -34.3% (active)
16 | Cc1ccccc1[C@H]1C(C(=O)c2ccc(Cl)cc2)C2(N[C@@H]1c1ccccc1)C(=O)Nc1ccc(Br)cc12 (stereo partly specified) | 41%
17 | Cc1cc(=O)oc2cc(OCCOc3ccc(/C=C/C(=O)Nc4ccccc4N)cc3)ccc12 | 39.9%
18 | Cn1cc(NC(=O)c2cc(NC(=O)c3ccc(/C=C/c4ccccc4)cc3)cn2C)cc1C(=O)NCCCN1CCOCC1 | 32.5%

Row | Compound | growth
19 | CN1CCN(Cc2ccc(C(=O)Nc3cccc(C#Cc4cccc5[nH]nc(N)c45)c3)cc2C(F)(F)F)CC1 | -97.4% (active)
20 | CCCn1cc(-c2nc(Nc3ccc(C(=O)NCCCCNc4cccc5c4C(=O)N(C4CCC(=O)NC4=O)C5=O)cc3)nc3[nH]ccc23)cn1 (stereo unspecified) | 59.3%
21 | COc1c(F)ccc(C(=O)Nc2ccc3nc(NC(=O)C4CCCN(S(=O)(=O)c5ccc(C(F)(F)F)cc5)C4)sc3c2)c1F (stereo unspecified) | 92.3%
22 | Cn1nc(C(F)(F)F)cc1-c1cc(Cl)c(COc2ccc(Cl)cc2)c(-c2ccc(Cl)c(C(F)(F)F)c2)c1O | -48.8% (active)
23 | COc1ccc(C(=O)/C=C/c2ccccc2Br)cc1S(N)(=O)=O | -27.7% (active)
24 | COc1ccc2c(c1)c(/C=N/Nc1ccc3ccccc3n1)cn2C | -1.59% (active)
25 | COc1c(F)ccc(C(=O)Nc2ccc3nc(NC(=O)C4CCCN(S(=O)(=O)c5ccc(Br)c(F)c5)C4)sc3c2)c1F (stereo unspecified) | 99.6%
26 | COc1cc(OC)cc(-c2cc3ccc(N(C)C)cc3c(=O)[nH]2)c1 | 61.3%
27 | Clc1cccc(-c2ccc(OCCCN3CCN(c4ccncc4)CC3)cc2)c1 | -68.5% (active)
28 | CC12CC[C@@H]3[C@]4(C)COC(c5cn[nH]c5-c5ccc(Br)cc5)O[C@@H]4CC[C@@]3(C)[C@@H]1CC(C1=CCOC1=O)O2 (stereo partly specified) | 47.1%
29 | CC12CC[C@@H]3[C@]4(C)COC(c5cn[nH]c5-c5cccc(Cl)c5)O[C@@H]4CC[C@@]3(C)[C@@H]1CC(C1=CCOC1=O)O2 (stereo partly specified) | 36.3%
30 | CCCSc1nc(Nc2ccc(S(N)(=O)=O)cc2)c(C#N)c(-c2ccc(Cl)cc2)n1 | 73.8%
31 | COc1ccc(-c2nc3ccc(C(=O)NN4C(=O)c5ccc([N+](=O)[O-])cc5C4=O)cc3[nH]2)cc1 | 95.6%
32 | C=C1CC[C@@H]2[C@]3(C)COC(c4cn[nH]c4-c4ccc(Br)cc4)O[C@@H]3CC[C@@]2(C)[C@@H]1C/C=C1/C(=O)OCC1O (stereo partly specified) | -78% (active)
33 | Cc1cnc(C(=O)NNc2nc3cc(F)ccc3n3c(C(=O)N4CC5CC(C4)N5)ccc23)cn1 | 30.3%
34 | CCCSc1nc(Nc2ccc(S(N)(=O)=O)cc2)c(C#N)c(-c2cc(OC)c(OC)c(OC)c2)n1 | 35.8%
35 | C=C1CCC2C3(C)COC(c4ccccc4)OC3CCC2(C)C1CC(NCc1ccccc1)C1=CCOC1=O (stereo unspecified) | 94.2%
36 | C=C1CC[C@@H]2[C@]3(C)COC(c4ccccc4)O[C@@H]3CC[C@@]2(C)[C@@H]1C/C=C1/C(=O)OCC1OC(C)=O (stereo partly specified) | -86.9% (active)
